Experimental data reported in article PMC8384837, “Expanding the binding specificity for RNA recognition by a PUF domain”.
Substitutions are numbered along the chain they refer to.

Assays:
Test in all cases: yeast three-hybrid, YBZ-1, SC-Leu-His + 0.5 mM 3-AT, 4 days
Settings in all cases: tags: N-Gal4 AD-HA kept; label: inside an RPR1-promoter hybrid RNA with tandem MS2 sites; ssRNA
PUM1 PUF domain R3-SKL = PUM1 PUF domain R3-SKL (Homo sapiens, UniProt Q14671 828-1176, C935S;R936K;Q939L)
Outline: (§1)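 Pumilio-1 PUF domain libraries, randomized at the three base-contacting residues of each repeat, were co-expressed with matching RNA elements from a centromeric plasmid in strain YBZ-1, which carries a LexA–MS2 coat fusion and a HIS3 reporter. Transformants grew for four days on SC-Leu (input) or on SC-Leu-His + 0.5 mM 3-AT (selection), and the repeat regions were PCR-amplified and Illumina-sequenced. The interaction score is the log change in variant frequency from input to selection. That logarithm is base 2, with a pseudocount of 1 where a variant was absent.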

PUM1 PUF domain R3-VRK = PUM1 PUF domain R3-VRK (Homo sapiens, UniProt Q14671 828-1176, C935V;Q939K)
Outline: as §1

PUM1 PUF domain R3-MCV = PUM1 PUF domain R3-MCV (Homo sapiens, UniProt Q14671 828-1176, C935M;R936C;Q939V)
Outline: as §1

PUM1 PUF domain R7-MSR = PUM1 PUF domain R7-MSR (Homo sapiens, UniProt Q14671 828-1176, S1079M;N1080S;E1083R)
Outline: as §1

PUM1 PUF domain R7-RIR = PUM1 PUF domain R7-RIR (Homo sapiens, UniProt Q14671 828-1176, S1079R;N1080I;E1083R)
Outline: as §1

PUM1 PUF domain R5-KAM = PUM1 PUF domain R5-KAM (Homo sapiens, UniProt Q14671 828-1176, C1007K;R1008A;Q1011M)
Outline: as §1

PUM1 PUF domain R5-WHL = PUM1 PUF domain R5-WHL (Homo sapiens, UniProt Q14671 828-1176, C1007W;R1008H;Q1011L)
Outline: as §1

PUM1 PUF domain R4-NPN = PUM1 PUF domain R4-NPN (Homo sapiens, UniProt Q14671 828-1176, H972P;Q975N)
Outline: as §1

PUM1 PUF domain R8-PHR = PUM1 PUF domain R8-PHR (Homo sapiens, UniProt Q14671 828-1176, N1122P;Y1123H;Q1126R)
Outline: as §1

PUM1 PUF domain R3-GPY = PUM1 PUF domain R3-GPY (Homo sapiens, UniProt Q14671 828-1176, C935G;R936P;Q939Y)
Outline: as §1

PUM1 PUF domain R6-SWV = target: T1, PUM1 PUF domain R6-SWV (Homo sapiens, UniProt Q14671 828-1176, N1043S;Y1044W;Q1047V)
T1 sequence: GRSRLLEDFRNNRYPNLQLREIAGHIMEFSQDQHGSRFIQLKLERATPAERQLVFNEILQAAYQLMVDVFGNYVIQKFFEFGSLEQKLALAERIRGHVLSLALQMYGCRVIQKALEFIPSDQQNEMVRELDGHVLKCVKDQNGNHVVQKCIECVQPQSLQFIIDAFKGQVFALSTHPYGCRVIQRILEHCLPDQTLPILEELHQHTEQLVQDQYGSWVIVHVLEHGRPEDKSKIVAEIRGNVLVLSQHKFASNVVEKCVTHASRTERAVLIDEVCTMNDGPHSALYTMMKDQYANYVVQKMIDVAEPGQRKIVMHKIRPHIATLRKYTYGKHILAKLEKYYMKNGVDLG
Outline: as §1

PUM1 PUF domain R6-WWS = target: T2, PUM1 PUF domain R6-WWS (Homo sapiens, UniProt Q14671 828-1176, N1043W;Y1044W;Q1047S)
T2 sequence: T1 sequence with S216W, V220S
Outline: as §1

PUM1 PUF domain R6-MWG = target: T3, PUM1 PUF domain R6-MWG (Homo sapiens, UniProt Q14671 828-1176, N1043M;Y1044W;Q1047G)
T3 sequence: T1 sequence with S216M, V220G
Outline: as §1

PUM1 PUF domain R4-CRL = PUM1 PUF domain R4-CRL (Homo sapiens, UniProt Q14671 828-1176, N971C;H972R;Q975L)
Outline: as §1

PUM1 PUF domain R5-GRW = PUM1 PUF domain R5-GRW (Homo sapiens, UniProt Q14671 828-1176, C1007G;Q1011W)
Outline: as §1

PUM1 PUF domain R6-LWA = target: T4, PUM1 PUF domain R6-LWA (Homo sapiens, UniProt Q14671 828-1176, N1043L;Y1044W;Q1047A)
T4 sequence: T1 sequence with S216L, V220A
Outline: as §1

PUM1 PUF domain R5-GNN = PUM1 PUF domain R5-GNN (Homo sapiens, UniProt Q14671 828-1176, C1007G;R1008N;Q1011N)
Outline: as §1

PUM1 PUF domain R1-KGE = PUM1 PUF domain R1-KGE (Homo sapiens, UniProt Q14671 828-1176, S863K;R864G;Q867E)
Outline: as §1

PUM1 PUF domain R1-RAN = PUM1 PUF domain R1-RAN (Homo sapiens, UniProt Q14671 828-1176, S863R;R864A;Q867N)
Outline: as §1

PUM1 PUF domain R2-LLY = PUM1 PUF domain R2-LLY (Homo sapiens, UniProt Q14671 828-1176, N899L;Y900L;Q903Y)
Outline: as §1

With “GGCUAGAACUAGUGGAUCCCCCGGCGCCCGGCGGCUCGAGCCCGGGUAAGUGUAAUUAGUCUGCAUGCCGCCGGGCGCCAUGCCUGCAGGUCGACUCUAGAAAACAUG” the binding signal (PUM1 PUF domain R3-SKL) was 2.84 log2 enrichment (interaction score), the binding signal (PUM1 PUF domain R3-VRK) was 3.28 log2 enrichment (interaction score) and the binding signal (PUM1 PUF domain R3-MCV) was 1.41 log2 enrichment (interaction score).

With “GGCUAGAACUAGUGGAUCCCCCGGCGCCCGGCGGCUCGAGCCCGGGUAAGUUUAAAUAGUCUGCAUGCCGCCGGGCGCCAUGCCUGCAGGUCGACUCUAGAAAACAUG” the binding signal (PUM1 PUF domain R7-MSR) was 3.5 log2 enrichment (interaction score) and the binding signal (PUM1 PUF domain R7-RIR) was 3.4 log2 enrichment (interaction score).

With “GGCUAGAACUAGUGGAUCCCCCGGCGCCCGGCGGCUCGAGCCCGGGUAAGUGUCAAUAGUCUGCAUGCCGCCGGGCGCCAUGCCUGCAGGUCGACUCUAGAAAACAUG” the binding signal (PUM1 PUF domain R5-KAM) was 3.82 log2 enrichment (interaction score) and the binding signal (PUM1 PUF domain R5-WHL) was 2.9 log2 enrichment (interaction score).

“GGCUAGAACUAGUGGAUCCCCCGGCGCCCGGCGGCUCGAGCCCGGGUAAGUGUAAGUAGUCUGCAUGCCGCCGGGCGCCAUGCCUGCAGGUCGACUCUAGAAAACAUG” was tested, and the binding signal (PUM1 PUF domain R3-MCV) was 2.64 log2 enrichment (interaction score).

In the case of “GGCUAGAACUAGUGGAUCCCCCGGCGCCCGGCGGCUCGAGCCCGGGUAAGUGUAUAUAGUCUGCAUGCCGCCGGGCGCCAUGCCUGCAGGUCGACUCUAGAAAACAUG”, the binding signal (PUM1 PUF domain R4-NPN) is reported as 3.56 log2 enrichment (interaction score).

“GGCUAGAACUAGUGGAUCCCCCGGCGCCCGGCGGCUCGAGCCCGGGUAAGUGUAAAUAGUCUGCAUGCCGCCGGGCGCCAUGCCUGCAGGUCGACUCUAGAAAACAUG” was tested, and the binding signal (PUM1 PUF domain R8-PHR) was 4.34 log2 enrichment (interaction score), the binding signal (PUM1 PUF domain R3-GPY) was 6.77 log2 enrichment (interaction score) and the binding signal (PUM1 PUF domain R6-SWV) was 1.05 log2 enrichment (interaction score). For the same sequence, the binding signal (PUM1 PUF domain R6-WWS) was 3.36 log2 enrichment (interaction score), the binding signal (PUM1 PUF domain R6-MWG) was 3.83 log2 enrichment (interaction score) and the binding signal (PUM1 PUF domain R4-CRL) was 5.64 log2 enrichment (interaction score). For the same sequence, the binding signal (PUM1 PUF domain R5-GRW) was 2.31 log2 enrichment (interaction score) and the binding signal (PUM1 PUF domain R6-LWA) was 4.92 log2 enrichment (interaction score).

In the case of “GGCUAGAACUAGUGGAUCCCCCGGCGCCCGGCGGCUCGAGCCCGGGUAAGCGUAAAUAGUCUGCAUGCCGCCGGGCGCCAUGCCUGCAGGUCGACUCUAGAAAACAUG”, the binding signal (PUM1 PUF domain R8-PHR) is reported as 4.58 log2 enrichment (interaction score).

“GGCUAGAACUAGUGGAUCCCCCGGCGCCCGGCGGCUCGAGCCCGGGUAAGUGUUAAUAGUCUGCAUGCCGCCGGGCGCCAUGCCUGCAGGUCGACUCUAGAAAACAUG” was tested, and the binding signal (PUM1 PUF domain R5-GNN) was 3.44 log2 enrichment (interaction score) and the binding signal (PUM1 PUF domain R5-GRW) was 4.05 log2 enrichment (interaction score).

For “GGCUAGAACUAGUGGAUCCCCCGGCGCCCGGCGGCUCGAGCCCGGGUAAGUGUAAAUGGUCUGCAUGCCGCCGGGCGCCAUGCCUGCAGGUCGACUCUAGAAAACAUG”, the binding signal (PUM1 PUF domain R1-KGE) was 1.9 log2 enrichment (interaction score).

“GGCUAGAACUAGUGGAUCCCCCGGCGCCCGGCGGCUCGAGCCCGGGUAAGUGUAAAUUGUCUGCAUGCCGCCGGGCGCCAUGCCUGCAGGUCGACUCUAGAAAACAUG” was tested, and the binding signal (PUM1 PUF domain R1-KGE) was 4.18 log2 enrichment (interaction score) and the binding signal (PUM1 PUF domain R1-RAN) was 3.21 log2 enrichment (interaction score).

For “GGCUAGAACUAGUGGAUCCCCCGGCGCCCGGCGGCUCGAGCCCGGGUAAGUGAAAAUAGUCUGCAUGCCGCCGGGCGCCAUGCCUGCAGGUCGACUCUAGAAAACAUG”, the binding signal (PUM1 PUF domain R6-SWV) was 2.26 log2 enrichment (interaction score) and the binding signal (PUM1 PUF domain R6-LWA) was 3.04 log2 enrichment (interaction score).

With “GGCUAGAACUAGUGGAUCCCCCGGCGCCCGGCGGCUCGAGCCCGGGUAAGUGUGAAUAGUCUGCAUGCCGCCGGGCGCCAUGCCUGCAGGUCGACUCUAGAAAACAUG” the binding signal (PUM1 PUF domain R5-WHL) was 7.53 log2 enrichment (interaction score).

“GGCUAGAACUAGUGGAUCCCCCGGCGCCCGGCGGCUCGAGCCCGGGUAAGUGUAAAUCGUCUGCAUGCCGCCGGGCGCCAUGCCUGCAGGUCGACUCUAGAAAACAUG” was tested, and the binding signal (PUM1 PUF domain R1-RAN) was 3.89 log2 enrichment (interaction score).

In the case of “GGCUAGAACUAGUGGAUCCCCCGGCGCCCGGCGGCUCGAGCCCGGGUAAGUGUAAAGAGUCUGCAUGCCGCCGGGCGCCAUGCCUGCAGGUCGACUCUAGAAAACAUG”, the binding signal (PUM1 PUF domain R2-LLY) is reported as 2.22 log2 enrichment (interaction score).
